BoNT-A LC inh2: blocks Botulinum neurotoxin A light chain protease. inhibition, % at 10 µM. actives 0.17% (n = 360,000). multiplex microsphere protease substrate cleavage, flow cytometry
Bead autofluor: flagged as autofluorescent in microsphere protease counterscreen. compound autofluorescence counterscreen, microsphere flow cytometry; hits give high values. fluorescence intensity (test concentration not listed). actives 3.1% (n = 360,000). AID 624483; in the data active = fluorescence intensity above about 16000; inconclusive = no clear call, values can overlap the other calls
BoNT F protease: inhibitors of Botulinum neurotoxin F light chain protease | Multiplex microsphere protease cleavage assay, flow cytometry | inhibition, % at 10 µM | actives 0.22% (n = 360,000); in the data active = inhibition above about 35%, passing the limit was not always enough; inconclusive = no clear call, values can overlap the other calls
Anthrax LF prot: anthrax lethal factor protease inhibition. multiplex microsphere protease cleavage assay, LF. inhibition, % at 10 µM. actives 0.12% (n = 360,000). AID 588501
Each line names hits and unclear results; the compound was inactive in the other large screens. Compounds with a hit are over-represented: about 3.5% of the library has one in this group of screens. Cut-off read from the data, not from the text of the source, unless noted: active = inhibition above about 30%; inconclusive = no clear call, values can overlap the other calls; inactive = below that.

O=C(Nc1ccccc1Cl)c1cc(C2CCCN(S(=O)(=O)c3cccs3)C2)on1 (stereo not drawn)	none
Cc1cc(C)nc(NC(=O)c2cccc(Cl)c2)n1	Bead autofluor 22692
CC(C)OC(=O)C1CC=CCC1C(=O)Nc1ccc(Cl)cc1 (stereo not drawn)	none
COCCNCCCCOc1c(Cl)cc(C)cc1Br	Bead autofluor 20464
O=c1oc2cc(O)ccc2cc1-c1ccccc1	none
CSc1cccc(NC(=O)Cc2ccccc2[N+](=O)[O-])c1	none
COCCOC(=O)c1c(C)n(C)c2ccc(OC(=O)c3cccs3)cc12	Bead autofluor 16814
O=C(Nc1cccnc1)c1ccccc1F	none
COc1ccc(OC)c(-c2cc(C(F)(F)F)c3c(n2)sc2c(O)cc(=O)[nH]c23)c1	none
O=C(/C=C/c1ccccc1)c1ccccc1	none
COc1ccccc1N1CCN(Cc2ccccc2Cl)CC1	Bead autofluor 23767
CN(C)C(CNC(=O)c1ccc(NS(=O)(=O)c2ccc(F)cc2)cc1)c1ccco1 (stereo not drawn)	Bead autofluor 36456
CC1Oc2ccccc2N(CC(=O)N2CCc3ccccc32)C1=O (stereo not drawn)	Bead autofluor 23145
O=S(=O)(Nc1ncccc1O)c1ccc(Cl)cc1	BoNT-A LC inh2 inconclusive, Bead autofluor 23828
Cc1ccc(S(=O)(=O)Nc2nc(C)c(NC(=O)OCCCl)s2)cc1	Bead autofluor 21860
CC1(C)Oc2ccc(C(=O)NC3CCCC3)cc2N(CC(=O)NC2CCCCC2)C1=O	Bead autofluor 17996
CN(C)c1ccnc(SCc2ccccc2Cl)c1C#N	Bead autofluor 22367
COc1ccc(C(O)c2nc(-c3cc4ccccc4o3)cs2)cc1 (stereo not drawn)	none
CC(C)OCCCNC(=O)c1cccs1	Bead autofluor 22575
CC(C)CNC(=O)/C=C/C=C/c1ccc2c(c1)OCO2	none
O=C(CCCOc1ccc(Cl)cc1)NC1CCCCC1	none
CC(C)c1nnc(SCC(=O)N2CCc3ccccc32)n1N	none
CCn1ncc(C2=NOC(C(=O)Nc3cc(OC)c(Cl)cc3OC)C2)c1C (stereo not drawn)	Bead autofluor 18923
CCN1/C(=C/c2ccc3cc(C)ccc3[n+]2CC)Sc2cc(C)ccc21	BoNT-A LC inh2 54.7
CC(=O)N1CCN(C(=O)COc2ccc(N(C)S(=O)(=O)c3cccs3)cc2)CC1	none
O=C(NC1CCCCC1)N1CCN(C2CCCCC2)CC1	Bead autofluor 23605
CC(C)Cc1ccc(C(C)C(=O)N2CCOCC2)cc1 (stereo not drawn)	BoNT-A LC inh2 inconclusive, Bead autofluor 22712
CCCCNc1nc(N(C)c2ccccc2)nc(-n2ccnc2)n1	Bead autofluor 23497
N#C/C(=C/c1cn(CC(=O)O)c2ccccc12)C(=O)NCc1ccccc1	none
Cn1c(SCC(=O)N2CCCC2)nnc1-c1ccc(S(=O)(=O)N2CCCC2)cc1	none
COCC(=O)N1CCC(Oc2ccc(C(=O)N(C)Cc3nccs3)cc2)CC1	none
CCOC(=O)c1c(C)oc2cc(Br)c(OC)cc12	Bead autofluor 25149
Cc1nn(-c2ccccc2)c(C)c1C1C(C#N)=C(N)Oc2n[nH]c(C)c21 (stereo not drawn)	BoNT F protease 36
CCOc1ccc(C(=O)Nc2ccc(NC(=O)c3ccco3)c(Cl)c2)cc1Cl	none
OC(CCCCN1CCCCC1)c1ccccc1 (stereo not drawn)	BoNT-A LC inh2 inconclusive, Bead autofluor 22737
CCOc1cccc(C=Nc2cc(C)cc(C)c2O)c1O	BoNT-A LC inh2 inconclusive, Bead autofluor 22996
Cc1onc(-c2ccccc2Cl)c1C(=O)N1C=CC(C(F)(F)Cl)=NCC1	Bead autofluor 22372
Cc1cc(C)c(C#N)c(SCC(=O)c2cccs2)n1	BoNT-A LC inh2 inconclusive, Bead autofluor 22840
O=C(Nc1ccc(NC(=O)c2cccs2)c(Cl)c1)c1ccco1	none
Cc1ccc(S(=O)(=O)NCC(=O)Nc2ccc(C(F)(F)F)cc2)cc1	Bead autofluor 23413
O=C(COC(=O)c1n[nH]c2ccccc12)NC(=O)NC12CC3CC(CC(C3)C1)C2	BoNT-A LC inh2 inconclusive, Bead autofluor 19573
Cc1onc(-c2ccccc2Cl)c1C(=O)N1CC(C)OC(C)C1 (stereo not drawn)	BoNT-A LC inh2 inconclusive, Bead autofluor 23411
Fc1ccc(Nc2nc(NCc3cccs3)nc3ccsc23)cc1	none
C[C@@]12C(=O)N(CCc3c[nH]c4ccccc34)CC(=O)N1[C@H]1c3ccccc3OC[C@@H]1[C@@H]2c1ccccc1	none
NC(=O)Cn1c(=O)n(Cc2ccco2)c(=O)c2c3c(sc21)CCCCC3	BoNT-A LC inh2 inconclusive, Bead autofluor 18631
